Data as given in PubChem BioAssay AID1159580 (chemical genetic matrix, 2015).
Among all 5,500 compounds or so, about 2,000 (36%) were called active. Inconclusive results (about 18%) are left out. Cut-off read from the data, not from the text of the source: active = normalized growth mostly below about 0.91 (no sharp cut-off); inconclusive = no clear call, values can overlap the other calls; inactive = mostly above about 0.92. This is one part of the list.

Assay: chemical genetic growth profiling, strain panel (AID 1159580);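 note: tested at 20 µM; growth read once vehicle control cultures reached saturation at 30 °C; 1 = growth at the plate median or of vehicle wells; lower values mean less growth of the strain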
Conditions: S. cerevisiae deletion strains, growth OD
[1] = locus YAL013W, strain DEP1, active compounds read low
[2] = locus YBR229C, strain ROT2, active compounds read low
[3] = locus YDL101C, strain DUN1, active compounds read low
[4] = locus YDR150W, strain NUM1, active compounds read low
[5] = locus YEL061C, strain CIN8, active compounds read low
[6] = locus YGR078C, strain PAC10, active compounds read low
[7] = locus YHR030C, strain SLT2, active compounds read low
[8] = locus YHR087W, strain rtc3, active compounds read low
[9] = locus YJL187C, strain SWE1, active compounds read low
[10] = locus YJR043C, strain POL32, active compounds read low
[11] = locus YJR075W, strain HOC1, active compounds read low
[12] = locus YLR039C, strain RIC1, active compounds read low
[13] = locus YLR058C, strain SHM2 (second series), active compounds read low
[14] = locus YLR085C, strain ARP6, active compounds read low
[15] = locus YLR262C, strain YPT6, active compounds read low
[16] = locus YML094W, strain GIM5, active compounds read low
[17] = locus YMR219W, strain ESC1, active compounds read low
[18] = locus YMR263W, strain SAP30, active compounds read low
[19] = locus YNL153C, strain GIM3, active compounds read low
[20] = locus YNL298W, strain CLA4 (second series), active compounds read low
[21] = locus YNL322C, strain KRE1, active compounds read low
[22] = locus YNR030W, strain Alg12, active compounds read low
[23] = locus YPL055C, strain LGE1, active compounds read low
[24] = locus YPL241C, strain CIN2, active compounds read low
[25] = locus YPR135W, strain CTF4, active compounds read low
[26] = locus YHR079C, strain IRE1, active compounds read low
[27] = locus YJL095W, strain BCK1, active compounds read low
[28] = locus YJR066W, strain TOR1, active compounds read low
[29] = locus YLR113W, strain HOG1, active compounds read low
[30] = locus YNL183C, strain NPR1, active compounds read low
[31] = locus YOR231W, strain MKK1, active compounds read low
[32] = locus YPL256C, strain CLN2, active compounds read low

Measured: normalized growth

CN1c2ccccc2C(=O)/C(=N/Nc2ccccc2F)S1(=O)=O
inactive: [1] 1 | [2] 1.02 | [3] 1.02 | [4] 1.04 | [5] 1.01 | [6] 1.02 | [7] 0.991 | [8] 1.01 | [9] 0.997 | [10] 1.01 | [11] 1.02 | locus YKL190W, strain CNB1, active compounds read low 1 | [12] 0.999 | [13] 1.02 | [14] 0.965 | [15] 1.01 | [16] 0.995 | [17] 1.01 | [18] 1.01 | [19] 1.02 | [20] 0.995 | [21] 1.01 | [22] 0.997 | [23] 1.03 | [24] 0.993 | [25] 1.06

O=C(NCCCCO)OCC1c2ccccc2-c2ccccc21
inactive: [1] 1 | [2] 0.997 | [3] 1 | [4] 0.986 | [5] 0.985 | [6] 0.991 | locus YGR229C, strain SMI1, active compounds read low 0.987 | [7] 0.867 | [8] 0.987 | [10] 0.989 | [11] 1.01 | [12] 1.02 | [13] 0.98 | [14] 0.886 | [15] 1.02 | [16] 0.955 | [17] 0.995 | [18] 0.959 | locus YMR307W, strain GAS1, active compounds read low 0.812 | [19] 0.983 | [20] 0.929 | [21] 1 | [22] 0.963 | [23] 0.953 | [24] 0.937 | [25] 0.959

CC(C)C[C@@H](NC(=O)OCC1c2ccccc2-c2ccccc21)C(=O)O
inactive: locus YAL021C, strain ccr4, active compounds read low 0.988 | locus YAL026C, strain drs2, active compounds read low 0.982 | locus YAL030W, strain snc1, active compounds read low 0.991 | locus YBL061C, strain skt5, active compounds read low 1.01 | locus YBR009C, strain hhf1, active compounds read low 1.01 | locus YBR023C, strain chs3, active compounds read low 1 | locus YBR171W, strain sec66, active compounds read low 1 | locus YBR231C, strain swc5, active compounds read low 1.01 | locus YBR279W, strain paf1, active compounds read low 0.998 | locus YCL011C, strain gbp2, active compounds read low 0.993 | locus YCL016C, strain dcc1, active compounds read low 0.983 | locus YCL061C, strain MRC1, active compounds read low 1 | locus YCL069W, strain vba3, active compounds read low 0.995 | locus YCR088W, strain abp1, active compounds read low 0.992 | locus YDL005C, strain med2, active compounds read low 0.986 | locus YDL040C, strain nat1, active compounds read low 0.985 | locus YDR001C, strain nth1, active compounds read low 0.977 | locus YDR069C, strain doa4, active compounds read low 0.993 | locus YDR137W, strain rgp1, active compounds read low 0.962 | locus YDR159W, strain sac3, active compounds read low 1.04 | locus YDR195W, strain ref2 0.945 | locus YDR297W, strain sur2, active compounds read low 1 | locus YDR334W, strain swr1, active compounds read low 0.988 | locus YDR335W, strain msn5, active compounds read low 0.991 | locus YDR392W, strain spt3, active compounds read low 0.955 | locus YEL003W, strain gim4, active compounds read low 0.999 | locus YEL037C, strain rad23, active compounds read low 0.998 | locus YEL061C, strain CIN8 (second series), active compounds read low 0.997 | locus YER015W, strain faa2, active compounds read low 0.997 | locus YER016W, strain bim1, active compounds read low 0.993 | locus YER111C, strain swi4, active compounds read low 1 | locus YER155C, strain BEM2 (second series), active compounds read low 1.02 | locus YFR010W, strain ubp6, active compounds read low 0.991 | locus YGL167C, strain pmr1, active compounds read low 0.999 | locus YGL173C, strain kem1, active compounds read low 1 | locus YGL227W, strain vid30, active compounds read low 0.996 | locus YGL240W, strain doc1, active compounds read low 1.01 | locus YGL253W, strain hxk2, active compounds read low 1 | locus YHR013C, strain ard1, active compounds read low 0.998 | locus YHR027C, strain rpn1, active compounds read low 0.984 | [7] 0.966 | [26] 0.976 | locus YHR142W, strain chs7, active compounds read low 0.996 | locus YJL092W, strain hpr5, active compounds read low 1 | locus YJL095W, strain BCK1 (second series), active compounds read low 0.999 | [27] 0.98 | locus YJL115W, strain asf1, active compounds read low 0.979 | locus YJL129C, strain trk1, active compounds read low 1 | locus YJL154C, strain vps35, active compounds read low 0.986 | locus YJL164C, strain tpk1, active compounds read low 0.971 | locus YJL166W, strain qcr8, active compounds read low 1 | [9] 0.996 | [28] 0.89 | locus YKL160W, strain elf1, active compounds read low 0.99 | locus YKR026C, strain gcn3, active compounds read low 1 | locus YKR091W, strain srl3, active compounds read low 0.981 | locus YLL001W, strain dnm1, active compounds read low 0.974 | locus YLL026W, active compounds read low 0.992 | locus YLL041C, strain sdh2, active compounds read low 1 | locus YLR027C, strain aat2, active compounds read low 1 | [29] 0.888 | locus YLR221C, strain rsa3, active compounds read low 1.03 | locus YLR258W, strain gsy2, active compounds read low 1 | locus YLR262C, strain YPT6 (second series), active compounds read low 0.949 | locus YLR320W, strain mms22, active compounds read low 1.02 | locus YLR342W, strain FKS1, active compounds read low 0.99 | locus YLR357W, strain rsc2, active compounds read low 0.97 | locus YLR370C, strain arc18, active compounds read low 1.01 | locus YLR384C, strain iki3, active compounds read low 0.991 | locus YML120C, strain ndi1, active compounds read low 0.994 | locus YMR058W, strain fet3, active compounds read low 0.991 | locus YMR125W, strain sto1, active compounds read low 0.965 | locus YMR129W, active compounds read low 0.998 | locus YMR205C, strain PFK2, active compounds read low 0.973 | locus YMR231W, strain pep5, active compounds read low 0.971 | locus YNL071W, strain lat1, active compounds read low 0.995 | [30] 0.888 | locus YNL209W, strain ssb2, active compounds read low 0.997 | locus YNL248C, strain rpa49, active compounds read low 0.978 | locus YNL322C, strain KRE1 (second series), active compounds read low 1 | locus YNR049C, strain mso1, active compounds read low 0.998 | locus YOR001W, strain rrp6, active compounds read low 1.01 | locus YOR070C, strain gyp1, active compounds read low 0.991 | locus YOR080W, strain dia2, active compounds read low 1.01 | locus YOR083W, strain WHI5, active compounds read low 0.986 | locus YOR106W, strain vam3, active compounds read low 0.963 | [31] 0.949 | locus YOR265W, strain rbl2, active compounds read low 1 | locus YOR270C, strain vph1, active compounds read low 0.954 | locus YOR290C, strain snf2, active compounds read low 0.956 | locus YPL051W, strain arl3, active compounds read low 1.01 | locus YPL078C, strain atp4, active compounds read low 0.979 | locus YPL106C, strain sse1, active compounds read low 1.02 | locus YPL240C, strain hsp82, active compounds read low 1.01 | [32] 0.945

O=C(Nc1ccccc1C(=O)O)OCC1c2ccccc2-c2ccccc21
inactive: locus YAR019C, strain CDC15, active compounds read low 0.993 | locus YBL105C, strain PKC1, active compounds read low 0.989 | locus YBR135W, strain CKS1, active compounds read low 0.978 | locus YBR136W, strain MEC1, active compounds read low 0.987 | locus YBR160W, strain CDC28, active compounds read low 0.981 | locus YDL017W, strain CDC7, active compounds read low 0.986 | locus YDL028C, strain MPS1, active compounds read low 0.987 | [3] 0.988 | locus YDL108W, strain KIN28, active compounds read low 0.984 | locus YDL132W, strain cdc53, active compounds read low 0.985 | locus YDL214C, strain PRR2, active compounds read low 0.884 | locus YDR052C, strain DBF4, active compounds read low 0.983 | locus YDR054C, strain cdc34, active compounds read low 0.99 | locus YDR226W, strain ADK1, active compounds read low 0.982 | locus YDR477W, strain SNF1, active compounds read low 0.859 | locus YER123W, strain YCK3, active compounds read low 0.839 | locus YER133W, strain GLC7, active compounds read low 0.901 | locus YFL009W, strain cdc4, active compounds read low 0.986 | locus YFL029C, strain CAK1, active compounds read low 0.992 | locus YFR003C, strain YPI1, active compounds read low 0.985 | locus YFR019W, strain FAB1, active compounds read low 0.803 | locus YFR028C, strain CDC14, active compounds read low 0.979 | locus YGR040W, strain KSS1, active compounds read low 0.857 | locus YGR052W, strain FMP48, active compounds read low 0.701 | locus YGR092W, strain DBF2, active compounds read low 0.683 | [26] 0.793 | locus YHR205W, strain SCH9, active compounds read low 0.746 | locus YIL147C, strain SLN1, active compounds read low 0.986 | [27] 0.665 | locus YJL128C, strain PBS2, active compounds read low 0.927 | locus YJL157C, strain FAR1, active compounds read low 0.893 | locus YJR016C, strain ILV3, active compounds read low 0.99 | locus YJR066W, strain TOR1 (second series), active compounds read low 0.826 | [28] 0.709 | locus YKL067W, strain YNK1, active compounds read low 0.866 | locus YKL101W, strain HSL1, active compounds read low 0.72 | locus YKL193C, strain SDS22, active compounds read low 0.987 | locus YKL203C, strain TOR2, active compounds read low 0.883 | locus YLR133W, strain CKI1, active compounds read low 0.78 | locus YLR403W, strain SFP1, active compounds read low 0.795 | locus YML070W, strain DAK1, active compounds read low 0.842 | locus YMR001C, strain CDC5, active compounds read low 0.986 | locus YMR205C, strain PFK2 (second series), active compounds read low 0.853 | locus YMR277W, strain FCP1, active compounds read low 0.989 | locus YNL006W, strain LST8, active compounds read low 0.978 | locus YNL020C, strain ARK1, active compounds read low 0.728 | locus YNL161W, strain CBK1, active compounds read low 0.983 | [30] 0.742 | locus YNL207W, strain RIO2, active compounds read low 0.992 | locus YNL222W, strain SSU72, active compounds read low 0.985 | locus YNL307C, strain MCK1 (second series), active compounds read low 0.703 | locus YOL078W, strain AVO1, active compounds read low 0.977 | locus YOL136C, strain PFK27, active compounds read low 0.805 | locus YOR119C, strain RIO1, active compounds read low 0.927 | [31] 0.818 | locus YOR329C, strain SCD5, active compounds read low 0.993 | locus YPL031C, strain PHO85, active compounds read low 0.827 | locus YPL153C, strain RAD53, active compounds read low 0.855 | locus YPL204W, strain HRR25, active compounds read low 0.797 | locus YPL209C, strain IPL1, active compounds read low 0.984 | locus YPR025C, strain CCL1, active compounds read low 0.991 | locus YPR106W, strain ISR1, active compounds read low 0.977 | locus YPR111W, strain DBF20, active compounds read low 0.96 | strain NNK1, active compounds read low 0.987 | strain TSCII, active compounds read low 0.99
active: [7] 0.366 | locus YHR082C, strain KSP1, active compounds read low 0.591 | locus YKL048C, strain ELM1, active compounds read low 0.799 | [29] 0.8 | locus YOR061W, strain CKA2, active compounds read low 0.553 | [32] 0.808
